The entries come from a sample that favours hits as a whole.
KDM5B inh: KDM5B demethylase inhibition. Potency, µM (doses to about 57.7 µM), actives largely listed as inhibitors. Q9UGL1. 220,000 tested, 2.6% active. AID 1347165. KDM5B demethylase, FDH-coupled NADH fluorescence (FDH is formaldehyde dehydrogenase); active means well fitted inhibition curve with a large enough effect; further: 0% is about no effect; nearly all actives have a fitted effect of over 70% in size
Target sequence (Q9UGL1 whole entry, looked up): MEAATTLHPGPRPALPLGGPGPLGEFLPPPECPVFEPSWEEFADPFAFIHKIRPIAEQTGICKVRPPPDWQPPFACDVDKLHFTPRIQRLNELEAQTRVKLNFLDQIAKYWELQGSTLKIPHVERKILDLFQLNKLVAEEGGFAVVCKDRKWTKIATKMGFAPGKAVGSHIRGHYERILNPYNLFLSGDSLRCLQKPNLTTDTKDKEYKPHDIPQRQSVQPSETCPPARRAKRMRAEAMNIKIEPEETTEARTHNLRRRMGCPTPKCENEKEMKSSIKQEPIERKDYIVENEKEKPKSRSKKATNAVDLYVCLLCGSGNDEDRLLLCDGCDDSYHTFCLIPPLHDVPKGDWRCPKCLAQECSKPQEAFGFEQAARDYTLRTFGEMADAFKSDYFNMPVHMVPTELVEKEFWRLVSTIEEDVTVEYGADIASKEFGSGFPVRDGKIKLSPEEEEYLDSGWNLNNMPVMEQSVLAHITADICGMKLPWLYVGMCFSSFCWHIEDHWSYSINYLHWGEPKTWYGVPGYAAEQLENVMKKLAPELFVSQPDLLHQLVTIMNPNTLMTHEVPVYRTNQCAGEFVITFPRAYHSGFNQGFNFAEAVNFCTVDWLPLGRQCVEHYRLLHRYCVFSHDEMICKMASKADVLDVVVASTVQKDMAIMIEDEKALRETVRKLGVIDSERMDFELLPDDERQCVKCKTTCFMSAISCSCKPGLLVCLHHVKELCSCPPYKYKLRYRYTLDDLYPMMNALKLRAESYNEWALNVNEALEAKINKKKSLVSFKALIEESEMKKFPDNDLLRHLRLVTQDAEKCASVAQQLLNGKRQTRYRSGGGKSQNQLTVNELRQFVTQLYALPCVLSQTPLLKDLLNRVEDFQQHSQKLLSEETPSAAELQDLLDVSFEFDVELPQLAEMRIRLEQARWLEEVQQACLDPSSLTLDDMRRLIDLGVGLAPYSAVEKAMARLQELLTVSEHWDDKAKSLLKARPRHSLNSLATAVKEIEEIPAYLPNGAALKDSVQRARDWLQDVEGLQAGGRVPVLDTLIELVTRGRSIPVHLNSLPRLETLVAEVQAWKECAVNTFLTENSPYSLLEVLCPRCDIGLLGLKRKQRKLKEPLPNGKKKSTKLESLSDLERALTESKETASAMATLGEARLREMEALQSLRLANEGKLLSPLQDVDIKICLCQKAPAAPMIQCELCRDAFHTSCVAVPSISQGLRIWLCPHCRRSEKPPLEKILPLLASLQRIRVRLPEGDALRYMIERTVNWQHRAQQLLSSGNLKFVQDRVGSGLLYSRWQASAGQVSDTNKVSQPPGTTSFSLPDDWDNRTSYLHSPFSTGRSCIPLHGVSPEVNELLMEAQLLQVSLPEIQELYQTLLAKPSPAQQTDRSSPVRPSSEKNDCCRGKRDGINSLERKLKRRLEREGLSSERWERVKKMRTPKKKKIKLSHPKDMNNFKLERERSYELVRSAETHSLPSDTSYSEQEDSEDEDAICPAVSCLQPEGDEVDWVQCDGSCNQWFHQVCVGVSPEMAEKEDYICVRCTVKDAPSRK
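Here, H3K4me3 peptide (12.5 µM in substrate mix) is demethylated by KDM5BΔAP, 200 nM final, after 10 min compound exposure. Formaldehyde product is coupled through FDH (0.25 U/mL in mix) to NADH fluorescence; 30-min ΔRFU feeds dose-response curves.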
Active calls of the source: *; i = inactive. Potency means the concentration at half of the fitted maximal effect.

SMILES | KDM5B inh
CN(Cc1ccc(Cl)cc1Cl)c1ccc(S(N)(=O)=O)cn1 | i
COc1ccc(C(=O)Nc2ccc(-c3noc([C@@H]4CCCN4CC4CCCCC4)n3)cn2)cc1 | 32µM*
COc1ccccc1CN1CCC2(CC1)OC(=O)N(Cc1ccccc1)C2(C)c1ccccc1 (stereo not drawn) | i
O=C(c1ccc(CNc2nccc(-c3cccnc3)n2)cc1)N1CCCCC1 | 28µM*
CN(Cc1cccnc1)C(=O)c1n[nH]c2c1CN(Cc1cccnc1)CC2 | 25µM*
O=C(NCc1nnc2n1C(C(=O)NCc1ccncc1)CC2)c1ccccc1 (stereo not drawn) | i
CC(C)Oc1ccc2c(NC(=O)c3ccn(C)n3)nn(CC(F)(F)F)c2c1 | i
COc1cc(/C=C/C(=O)C23CC4CC(CC(C4)C2)C3)cc(Br)c1O | i
COc1ccc(C(=O)N2CCC(N3CCCCCC3=O)CC2)cc1 | i
COc1ccc2c(c1)C(C[C@H]1CN(C(=O)C3CCC3)CC[C@H]1CC(=O)O)=NCC2 | 35µM*
COc1ccc(N(CC(=O)Nc2ccc(C)c(C)c2)S(=O)(=O)c2c(C)nn(C)c2C)cc1 | i
Cc1noc(C)c1-c1cc2cc(CO)oc2c(NC2CCOCC2)n1 | 35µM*
Cc1[nH]c2ccc(C(=O)N(Cc3ccc(F)cc3)C3CC3)cc2c1C | i
CNC(=O)[C@@H]1CN(C(=O)c2ccc(OC)nc2)C[C@H]1COC | i
CCN1CCN(C(=O)c2ccc3c(c2)N(Cc2cccc(F)c2)C(=O)c2ccccc2S3)CC1 | i
O=C(C1CCCC1)N1CC2(CCN(C3CCCCC3)C2)Cc2ccccc21 (stereo not drawn) | i
COc1ccccc1C(C)NC(=O)c1nn(C(C)C)c(=O)c2ccccc12 (stereo not drawn) | i
Cc1nccn1CCCC(=O)N[C@@H]1CCOC[C@H]1OCC(=O)O | i
COCCN1CCCNCC1 | i
CCCc1cc(C(=O)N[C@H](c2ccccn2)C2CC(O)C2)cs1 (stereo partly drawn) | i
CCC(C)C(=O)NCCc1c[nH]c2ccc(C)cc12 (stereo not drawn) | i
CN1CCN(C(C(=O)O)c2cn(CC(=O)O)c3cc(Br)ccc23)CC1 (stereo not drawn) | i
COc1ccc(Cc2nc3nccc(-c4ccc(OC)cc4F)n3n2)cc1 | 28µM*
CCOc1ccc(NC(=O)CSCc2cc(=O)n3cccc(C)c3n2)cc1 | i
CCCN(CCC)C(=O)c1ccc(CN2C(=O)NC3(CCS(=O)(=O)CC3)C2=O)cc1 | i
SMILES | KDM5B inh
O=C(CCn1cccn1)NCc1ccc(Cl)cc1 | i
CC(Sc1ncnc2ccccc12)C(=O)Nc1ccc(Cl)cc1Cl (stereo not drawn) | i
Cn1cccc1/C=C(\C#N)c1ccc(Cl)cc1Cl | i
CCCCNc1nc(-c2ccc(OC)c(OC)c2)cs1 | i
NC(=O)C1CCCN(C(=O)CCc2ncc(-c3ccc(F)cc3)o2)C1 (stereo not drawn) | i
COc1ccc(CC(=O)N2CC[C@@H](CC(=O)O)[C@@H](CCN3CCC[C@H]3C(N)=O)C2)cc1 | i
Cn1c(=O)[nH]c(=O)c2c1nc(Sc1ccccc1)n2CCCc1ccccc1 | i
Cc1cc(C(=O)NC2CCNCC2)c2c(C3CCNCC3)noc2n1 | i
CC(C)CNC(=O)c1cc(C2CC2)nc2c1c(C1CCNC1)nn2C (stereo not drawn) | 89µM*
COc1ccc(-c2ccc3nnc(CNC(=O)c4ccc(C#N)cc4)n3n2)cc1 | i
CCCN1CCCC2(CCN(c3cc(C)c4cccc(OC)c4n3)C2)C1=O (stereo not drawn) | 28µM*
COc1ccccc1NC(=O)CSc1nc(N2CCOCC2)c2c(c1C#N)CCCC2 | i
O=C(NCCN1CCCCC1)c1ccc(-c2nnc3ccc(NC(=O)C4CCC4)cn23)cc1 | 22µM*
Cn1c(=O)n(C)c2cc(N3CCOCC3)c(NC(=O)c3c(F)cccc3F)cc21 | i
Cc1cc(C(=O)CSc2nnc(COc3ccccc3Cl)n2C)c(C)n1Cc1cccs1 | i
COc1ccc(C(=O)NC2CCN(C(=O)c3cc4c(=O)[nH]c(C)cn4n3)CC2)cc1F | i
O=C(NCc1cccc(Cl)c1)c1cc2n(n1)CC(c1ccc3c(c1)OCO3)OC2 (stereo not drawn) | 20µM*
CCOC(=O)COC(=O)c1cc2c(s1)-c1ccc(OC)cc1CC2 | i
CNC(=O)c1ccc2c(c1)NC(C)(CCCCc1ccccc1)CO2 (stereo not drawn) | 32µM*
CSCc1ccc(C(=O)Nc2ccc(F)cc2)o1 | i
O=C(C1CC1)N1CC[C@](O)(c2ccccc2)[C@H](N2CCCC2)C1 | 16µM*
Cn1c(=O)c2c(nc(CN3CCN(Cc4ccccc4)CC3)n2CC(N)=O)n(C)c1=O | i
O=C(CSCc1ccccc1)c1ccc[nH]1 | i
CC(C)(Oc1nn(CCN2CCOCC2)c2ccccc12)C(=O)NCc1ccncc1 | i
Cc1ccc(C(CC(=O)Nc2ccc(F)cc2)c2c[nH]c3ccccc23)cc1 (stereo not drawn) | i
SMILES | KDM5B inh
Clc1ccc(-c2nnc([C@H]3CCN(Cc4ccccc4)C3)o2)cc1 | i
COc1cccc(CN2CCCCCCNC(=O)CC2)c1 | i
CCS(=O)(=O)N1CCc2cc(C(=O)COc3ccc(C(=O)c4ccc(F)cc4)cc3)ccc21 | i
Cc1nn(CC(=O)NC(C)(C)C)c(C)c1S(=O)(=O)N1CCC(C(=O)N2CCCC2)CC1 | i
Cc1noc(C)c1-c1cc2cc(C(C)C)oc2c(NCc2cccnc2)n1 | i
C=CCCC(CN1CCCOCC1)Oc1ccc2cccc(OC)c2n1 (stereo not drawn) | 32µM*
Cc1nn2c(c1-c1ccccc1[S+](C)(=O)[O-])N(C(=O)c1cccc(O)c1)CCC2 | i
Cc1ccccc1CN1CC[C@H](c2nnc(-c3ccc(N(C)C)cc3)o2)C1 | 32µM*
N#Cc1c2n(c(=O)n(CC(O)COc3ccccc3F)c1=O)CCC2 (stereo not drawn) | i
O=C(Cn1c(=O)c2sccc2n(CC(=O)N2CCCC2)c1=O)Nc1ccc(F)cc1 | i
CC(C)c1ccc(NC(=O)Cn2cc(C#N)c3ccccc32)cc1 | i
CC(C)(C)c1nc(C(=O)N2CCN(c3ncccn3)CC2)n2ccncc12 | 79µM*
CCCCCn1nc(C(=O)N2CCCC2c2nc3ccccc3s2)c2ccccc2c1=O (stereo not drawn) | i
O=C(c1cccnc1)N1CCC2(C1)C(=NC1CCCC1)NC(=O)N2c1cccnc1 (stereo not drawn) | i
CCn1c(N2CCC(Cc3ccccc3)CC2)nc2c1c(=O)n(C)c(=O)n2C | i
COc1ccnc(-c2nnc3ccc(N(C)c4ccccc4)nn23)c1 | i

Assay outcomes: PubChem, National Center for Advancing Translational Sciences (NCATS)
